Results filed as inconclusive are left out. The source made the active and inactive calls. Unless noted, calls follow the shape of the dose curve; as a rule, active = well fitted curve in the direction sought with a large enough effect in the repeat runs; inconclusive = weak or mixed curves; inactive = no such curve, though single readings can be large; an effect the other way counts as inactive or inconclusive.
Key:
[1] = A CellTox Green Cytotoxicity Assay to monitor cytotoxicity in HepG2 cells - 8 hour (AID 1224890); also: nearly all actives have a fitted effect of over 45% in size
How it was run: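 Measurements at 0, 8, 16, 24, 32 and 40 h of treatment captured CellTox Green fluorescence in HepG2 cells that had been co-plated with reagent and preincubated 5 h at 37 C/5% CO2.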

[2] = qHTS assay to identify small molecule antagonists of the estrogen receptor alpha (ER-alpha) signaling pathway using the BG1 cell line in the presence of 0.1 nM 17-beta-estradiol - cell viability counter screen (AID 1259241); also: nearly all actives have a fitted effect of over 40% in size
How it was run: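 The cell line endogenously expresses full-length ER-alpha and carries four EREs driving luciferase. Cells are cultured 5 days hormone-free, treated 22 hr with compounds and 0.1 nM estradiol, then viability is read by fluorescence.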

[3] = qHTS assay to identify small molecule antagonists of the androgen receptor (AR) signaling pathway using the MDA cell line in the presence of 0.5 nM R1881 - cell viability counter screen (AID 1259242); also: nearly all actives have a fitted effect of over 45% in size
How it was run: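 Concentration-response screen of compounds for toxicity in MDA-kb2 reporter cells: 16 hr at 37C with 0.5 nM R1881, endpoint live-cell protease fluorescence measured in the reporter wells.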

[4] = qHTS assay to identify small molecule HDAC inhibitors (AID 1259364);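 also: wild-type HCT-116 cells with endogenous class I/II HDAC activity; top concentration of the series differs between compounds; nearly all actives have a fitted effect of over 45% in size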
How it was run: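 Screening used wild-type human colon HCT-116 cells incubated overnight, dosed with compounds for 2 hours, and assayed with a homogeneous luminogenic HDAC I/II reagent for 30 minutes at room temperature.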

[5] = qHTS assay to identify small molecule HDAC inhibitors - cell viability counter screen (AID 1259365); also: series mostly up to about 92 µM; nearly all actives have a fitted effect of over 50% in size
How it was run: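 Viability readout: CellTiter-Glo luminescence. Wild-type HCT-116 cells, 2hr compound treatment following overnight attachment at 37 C.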

[6] = qHTS assay to identify small molecule agonists of the sonic hedgehog signaling (Shh) pathway - cell viability counter screen (AID 1259366); also: nearly all actives have a fitted effect of over 50% in size
How it was run: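 Viability measured fluorometrically (CellTiter-Fluor, 1hr, 37C) in 3T3 Gli1-Luc reporter cells after 23hr compound exposure within a 24hr incubation at 37C/5% CO2.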

[7] = qHTS assay to identify small molecule antagonists of the sonic hedgehog signaling (Shh) pathway - cell viability counter screen (AID 1259367); also: nearly all actives have a fitted effect of over 55% in size
How it was run: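 CellTiter-Fluor signal in conditioned medium-stimulated 3T3 Gli1-Luc cells, 23 hr compound exposure, 37C.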

[8] = qHTS assay to identify small molecule agonists of the sonic hedgehog signaling (Shh) pathway (AID 1259368; calls by dose curve;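 also: NIH/3T3-derived 3T3Gli1-Luc cells carrying a stable Gli1-driven firefly luciferase reporter; series mostly up to about 92 µM; nearly all actives have a fitted effect of over 15% in size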)
How it was run: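 Hedgehog pathway agonism scored by increased firefly luciferase luminescence in 3T3Gli1-Luc cells treated 24 hr at 37 C; detection used a 30 min room-temperature reagent incubation.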

[9] = qHTS assay to identify small molecule antagonists of the sonic hedgehog signaling (Shh) pathway (AID 1259369; calls by dose curve; also: nearly all actives have a fitted effect of over 45% in size; also: potency is read from the fitted curve at half-maximal effect)
How it was run: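 NIH/3T3 stable Gli1-Luc clone, 2,000 cells/well, 4hr settle; cpd + conditioned medium 24hr; Luc reagent 30min RT; luminescence.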

[10] = target: Estrogen receptor beta (Homo sapiens) (UniProt Q92731); assay: qHTS assay to identify small molecule agonists of the estrogen receptor beta (ER-beta) signaling pathway (AID 1259377; active = well fitted activation curve with a large enough effect in the signal ratio in the repeat runs, not every such curve was filed as active; the % refers to the signal ratio)
How it was run: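 A UAS-controlled beta-lactamase reporter in ER-beta-UAS-bla HEK293T cells reports receptor activation. Compounds act for 16 hr at 37C in 2% charcoal-stripped serum, and a FRET substrate is read by fluorescence after 2 hours.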

[11] = target: Estrogen receptor beta (Homo sapiens) (UniProt Q92731); assay: qHTS assay to identify small molecule antagonists of the estrogen receptor beta (ER-beta) signaling pathway (AID 1259378; active = well fitted inhibition curve with a large enough effect in the signal ratio in the repeat runs, not every such curve was filed as active; the % refers to the signal ratio)
How it was run: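 Antagonist mode: compounds added to beta-lactamase reporter HEK293T ER-beta-UAS cells stimulated with E2 (1nM final), 16 hr at 37C. LiveBLAzer B/G FRET substrate, 2 hours room temperature, fluorescence read-out.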

[12] = qHTS assay to identify small molecule agonists of the androgen receptor (AR) signaling pathway in the presence of an antagonist - cell viability counter screen (AID 1259379);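 also: MDA-kb2 human breast cancer cells carrying an MMTV luciferase reporter; series mostly up to about 92 µM; nearly all actives have a fitted effect of over 25% in size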
How it was run: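 MDA-kb2 viability measured by CellTiter-Fluor fluorescence in the same wells as the luciferase signal; nilutamide 3.0uM final; 15-point compound titration; 16 hr at 37C.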

[13] = qHTS assay to identify small molecule agonists of the estrogen receptor beta (ER-beta) signaling pathway - cell viability counter screen (AID 1259380); also: nearly all actives have a fitted effect of over 30% in size; also: potency is read from the fitted curve at half-maximal effect
How it was run: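 Measured: luminescence from CellTiter-Glo after 30 min at room temperature, added to wells already read for the LiveBLAzer FRET reporter (2 hr substrate); ER-beta-UAS-bla HEK293T cells had 16 hr compound treatment at 37C, 5% CO2.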

[14] = qHTS assay to identify small molecule antagonists of the estrogen receptor beta (ER-beta) signaling pathway - cell viability counter screen (AID 1259382);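 also: HEK293T cells carrying ER-beta-UAS-bla reporter stimulated with estradiol; series mostly up to about 92 µM; nearly all actives have a fitted effect of over 55% in size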
How it was run: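 Readout: luminescence, CellTiter-Glo, same wells as bla assay. System: ER-beta-UAS-bla GripTite HEK293T, 2% charcoal-stripped FBS. Exposure: compounds plus 1nM 17-beta-estradiol, 16 hr, 37C.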

[15] = target: Estrogen receptor (Homo sapiens) (UniProt P03372); assay: qHTS assay to identify small molecule agonists of the estrogen receptor alpha (ER-alpha) signaling pathway in the presence of an antagonist (AID 1259383; calls by dose curve; also: top concentration of the series differs between compounds; nearly all actives have a fitted effect of over 15% in size)
How it was run: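 Quantitative HTS confirmation: compounds titrated at 15 concentrations onto estrogen-deprived VM7Luc4E2 cells carrying a four-ERE luciferase construct, with ICI-182,780 present at 10.0nM final. Signal is luminescence after 22hr exposure.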

[16] = qHTS assay to identify small molecule agonists or antagonists of the thyroid stimulating hormone receptor (TSHR) signaling pathway - wild type cell line counter screen (AID 1259384; calls by dose curve)
How it was run: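 Counter screen in untransfected Hek293: compounds (15-point titration, triplicate) plus phosphodiesterase inhibitor Ro20-1724 added after 18 h plating; 30 min RT. Intracellular cAMP via competitive d2/cryptate immunoassay, 1 h incubation.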

[17] = qHTS assay to identify small molecule phospholipidosis (PLD) inducers (AID 1259344; active = well fitted curve in the direction sought with a large enough effect; an effect the other way counts as inactive or inconclusive)
How it was run: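 Accumulated phospholipid, stained red by LipidTOX during 24 h compound treatment of HepG2 cells at 37 C, is quantified from images as pit number and intensity, normalised per cell using Hoechst-stained nuclei.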

[18] = target: Androgen receptor (Homo sapiens) (UniProt P10275); assay: qHTS assay to identify small molecule agonists of the androgen receptor (AR) signaling pathway in the presence of an antagonist (AID 1259381; calls by dose curve; also: nearly all actives have a fitted effect of over 15% in size; also: potency is read from the fitted curve at half-maximal effect)
How it was run: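 Luminescent ONE-Glo read, 30min at room temperature, follows 16hr compound exposure (15 concentrations) of MDA-kb2 cells at 37C, 0% CO2, with nilutamide added at 3.0uM final.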
% is scaled to controls: 0 for no effect and ±100 for the full control effect.

Estrogen receptor beta (Homo sapiens), sequence (Q92731 whole entry, looked up): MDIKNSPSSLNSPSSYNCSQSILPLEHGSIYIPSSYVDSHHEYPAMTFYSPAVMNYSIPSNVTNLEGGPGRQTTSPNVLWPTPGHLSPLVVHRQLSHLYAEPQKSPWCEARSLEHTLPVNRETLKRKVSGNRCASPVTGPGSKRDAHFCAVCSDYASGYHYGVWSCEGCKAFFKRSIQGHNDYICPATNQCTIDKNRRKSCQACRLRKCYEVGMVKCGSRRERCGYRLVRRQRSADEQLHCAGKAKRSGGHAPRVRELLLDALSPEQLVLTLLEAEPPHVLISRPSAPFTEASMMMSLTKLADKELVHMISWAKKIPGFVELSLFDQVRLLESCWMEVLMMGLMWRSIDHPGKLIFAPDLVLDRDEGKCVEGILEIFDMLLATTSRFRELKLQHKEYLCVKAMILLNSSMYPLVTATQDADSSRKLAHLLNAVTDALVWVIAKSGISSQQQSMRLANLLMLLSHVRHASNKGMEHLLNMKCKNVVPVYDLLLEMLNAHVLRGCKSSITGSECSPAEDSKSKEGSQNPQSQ
Estrogen receptor (Homo sapiens), sequence (P03372 whole entry, looked up): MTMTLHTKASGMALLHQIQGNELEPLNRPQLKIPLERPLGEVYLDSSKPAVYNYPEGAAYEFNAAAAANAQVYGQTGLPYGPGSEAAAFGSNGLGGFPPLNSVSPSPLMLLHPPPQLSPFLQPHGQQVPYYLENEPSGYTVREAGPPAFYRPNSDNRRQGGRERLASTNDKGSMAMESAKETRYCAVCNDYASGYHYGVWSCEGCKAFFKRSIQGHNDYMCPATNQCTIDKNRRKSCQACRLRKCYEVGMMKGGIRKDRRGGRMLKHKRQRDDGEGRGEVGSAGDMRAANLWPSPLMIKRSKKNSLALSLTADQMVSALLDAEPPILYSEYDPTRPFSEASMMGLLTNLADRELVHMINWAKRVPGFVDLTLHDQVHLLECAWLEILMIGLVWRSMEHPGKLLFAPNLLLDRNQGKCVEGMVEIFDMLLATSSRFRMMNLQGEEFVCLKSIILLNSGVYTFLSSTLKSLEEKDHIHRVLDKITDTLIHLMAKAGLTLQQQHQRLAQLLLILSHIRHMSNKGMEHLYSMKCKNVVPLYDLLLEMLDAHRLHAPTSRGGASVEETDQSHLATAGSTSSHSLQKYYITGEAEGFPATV
Androgen receptor (Homo sapiens), sequence (P10275 whole entry, looked up): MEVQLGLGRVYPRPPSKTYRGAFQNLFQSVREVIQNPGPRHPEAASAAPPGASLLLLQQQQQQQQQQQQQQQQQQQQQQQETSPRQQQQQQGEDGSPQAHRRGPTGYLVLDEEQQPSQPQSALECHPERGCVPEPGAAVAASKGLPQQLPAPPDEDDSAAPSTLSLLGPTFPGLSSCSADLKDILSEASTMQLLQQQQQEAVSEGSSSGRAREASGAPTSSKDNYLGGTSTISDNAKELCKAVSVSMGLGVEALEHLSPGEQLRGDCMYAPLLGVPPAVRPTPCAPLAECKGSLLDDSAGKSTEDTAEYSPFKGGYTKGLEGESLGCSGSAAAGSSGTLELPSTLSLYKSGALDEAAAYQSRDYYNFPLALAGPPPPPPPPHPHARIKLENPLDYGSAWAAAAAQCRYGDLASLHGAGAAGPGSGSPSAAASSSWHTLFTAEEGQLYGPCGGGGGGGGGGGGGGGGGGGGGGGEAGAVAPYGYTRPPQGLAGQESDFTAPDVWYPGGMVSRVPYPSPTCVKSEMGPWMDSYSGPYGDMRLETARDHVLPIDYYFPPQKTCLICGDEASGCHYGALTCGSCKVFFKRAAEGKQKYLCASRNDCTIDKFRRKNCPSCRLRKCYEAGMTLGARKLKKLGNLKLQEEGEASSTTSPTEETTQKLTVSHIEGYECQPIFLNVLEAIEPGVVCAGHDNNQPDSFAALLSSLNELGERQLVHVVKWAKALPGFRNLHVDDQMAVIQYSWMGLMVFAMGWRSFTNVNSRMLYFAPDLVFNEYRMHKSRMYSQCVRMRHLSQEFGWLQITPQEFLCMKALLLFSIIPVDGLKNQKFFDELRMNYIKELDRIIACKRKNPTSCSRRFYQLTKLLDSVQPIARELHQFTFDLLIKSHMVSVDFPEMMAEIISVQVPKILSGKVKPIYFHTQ

O=C1CCCc2ccccc21
inactive: Potency [1] | Potency [2] | outcome [3] | Potency [4] | outcome [5] | Potency [6] | Potency [7] | Potency [8] | Potency [9] | outcome [10] | Potency [11] | Potency [12] | Potency [13] | outcome [14] | Potency [15] | outcome [16]

CCCC1CCC(=O)O1 (configuration not stated)
inactive: Potency [1] | Potency [2] | outcome [3] | Potency [4] | outcome [5] | Potency [6] | Potency [7] | Potency [8] | Potency [9] | Potency [12] | Potency [13] | outcome [14] | outcome [16]

O=C(C(Cl)Cl)N1CCOC12CCCCC2
inactive: Potency [1] | Potency [2] | outcome [3] | Potency [4] | outcome [5] | Potency [6] | Potency [7] | Potency [8] | Potency [9] | outcome [10] | Potency [11] | Potency [13] | outcome [14] | Potency [15] | outcome [16]

CCNCCO
inactive: Potency [1] | Potency [2] | outcome [3] | Potency [4] | outcome [5] | Potency [6] | Potency [7] | Potency [8] | Potency [9] | Potency [12] | outcome [14] | outcome [16]

CN1CCC[C@@H]1Cc1c[nH]c2ccc(CCS(=O)(=O)c3ccccc3)cc12
inactive: Potency [1] | Potency [2] | outcome [3] | Potency [4] | outcome [5] | Potency [6] | Potency [7] | Potency [8] | outcome [10] | Potency [11] | Potency [12] | Potency [13] | outcome [14] | outcome [16]
active: Potency [9] 13.3 µM

C=CCCC=C
inactive: Potency [1] | Potency [2] | outcome [3] | Potency [4] | outcome [5] | Potency [6] | Potency [7] | Potency [8] | Potency [9] | outcome [10] | Potency [11] | Potency [12] | Potency [13] | outcome [14] | Potency [15] | outcome [16]

CC(=O)Nc1ccc(C)c(Cl)c1
inactive: Potency [1] | Potency [2] | outcome [3] | Potency [4] | outcome [5] | Potency [6] | Potency [7] | Potency [8] | Potency [9] | Potency [12] | Potency [13] | outcome [14] | outcome [16]

Cc1cn([C@@H]2O[C@H](CO)[C@@H](O)[C@@H]2F)c(=O)[nH]c1=O
inactive: Potency [1] | Potency [2] | outcome [3] | Potency [4] | outcome [5] | Potency [6] | Potency [7] | Potency [9] | outcome [10] | Potency [11] | Potency [12] | Potency [13] | outcome [14] | outcome [16]

COC(=O)c1ccc(OC)cc1
inactive: Potency [1] | Potency [2] | outcome [3] | Potency [4] | outcome [5] | Potency [6] | Potency [7] | Potency [8] | Potency [9] | outcome [10] | Potency [11] | Potency [12] | Potency [13] | outcome [14] | outcome [16]

CCCCC(CC)COC(=O)COc1cc(Cl)c(Cl)cc1Cl (configuration not stated)
inactive: Potency [1] | Potency [2] | outcome [3] | Potency [4] | outcome [5] | Potency [6] | Potency [7] | Potency [8] | Potency [9] | outcome [10] | Potency [11] | Potency [12] | Potency [13] | outcome [14] | Potency [15] | outcome [16]

CC(C)C1=CC2=CC[C@@H]3[C@](C)(CCC[C@@]3(C)C(=O)O)[C@H]2CC1
inactive: Potency [1] | Potency [2] | outcome [3] | outcome [17] | Potency [4] | Potency [6] | Potency [7] | Potency [8] | Potency [9] | Potency [12] | outcome [14] | Potency [15]

C1CSCCS1
inactive: Potency [1] | Potency [2] | outcome [3] | Potency [4] | outcome [5] | Potency [6] | Potency [7] | Potency [8] | Potency [9] | Potency [12] | Potency [13] | outcome [14] | outcome [16]

O=C1CCN(c2ccccc2)N1
inactive: Potency [1] | Potency [2] | outcome [3] | Potency [4] | outcome [5] | Potency [6] | Potency [7] | Potency [8] | Potency [9] | outcome [10] | Potency [12] | Potency [15] | outcome [16]
active: Potency [13] 21.8 µM | Potency [18] 30.7 µM

NC(Cc1ccc(F)cc1)C(=O)O (configuration not stated)
inactive: cytotoxicity increase [1] 1.46% [at 6.97 µM] | activity change, negative = cytotoxicity [2] 0.956% [at 8.39 µM] | viability change, negative = cytotoxic [3] 3.8% [at 8.39 µM] | activity change, negative = inhibition [4] -2.41% [at 8.39 µM] | activity change, negative = cytotoxicity [5] 4.97% [at 8.39 µM] | viability change, negative = cytotoxic [6] -12.8% [at 8.39 µM] | activity change [8] 0.322% [at 8.39 µM, stronger effect = higher value] | activity change, negative = inhibition [9] -11.4% [at 8.39 µM] | activation [10] -1.32% [at 8.39 µM] | activity, negative = inhibition [11] 7.98% [at 8.39 µM] | activity change, negative = cytotoxicity [12] -0.068% [at 8.39 µM] | activity change, negative = cytotoxicity [13] 1.35% [at 8.39 µM] | activity change, negative = cytotoxicity [14] 1.79% [at 8.39 µM] | cAMP activity change [16] -1.15% [at 8.39 µM]

CC(C)Nc1nc(N)nc(Cl)n1
inactive: Potency [1] | Potency [2] | outcome [3] | Potency [4] | outcome [5] | Potency [6] | Potency [7] | Potency [8] | outcome [10] | Potency [12] | outcome [14] | outcome [16]

CCOC(=O)NCCC[Si](OCC)(OCC)OCC
inactive: Potency [1] | Potency [2] | outcome [3] | Potency [4] | outcome [5] | Potency [6] | Potency [8] | Potency [9] | outcome [10] | Potency [11] | Potency [12] | Potency [13] | outcome [14] | Potency [15] | outcome [16]

Cc1nc(-c2ccccn2)ncc1C(=O)Nn1cc(C)c2cc(F)ccc21
inactive: Potency [1] | Potency [2] | outcome [3] | Potency [4] | outcome [5] | Potency [6] | Potency [7] | Potency [12] | Potency [18] | Potency [15] | outcome [16]

— PubChem BioAssay (Tox21)
